# Screens deposited in PubChem BioAssay by The Scripps Research Institute Molecular Screening Center.
# Rows were chosen to be rich in hits. Some 3.5% of all compounds tested hit in one or more screens of this group.
# TEAD-YAP inh = TEAD-YAP interaction inhibition, primary screen, TEAD-YAP interaction inhibitor project, luminescence, HEK-TIYL cells | TEAD-Gal4/YAP UAS-luciferase luminescence | 1.4% of 640,000 active | inhibition, % at 9.12 µM; in the data active = inhibition above about 32%;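 also: 0% = median of test compound wells and 100% = reference inhibitor wells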
# GPR151 ag = activators of human GPR151, primary screen, cell-based, PathHunter beta-arrestin, luminescence. G-protein coupled receptor 151 (Homo sapiens), Q8TDV0. PathHunter beta-arrestin GPR151 cells. activation, % at 11.2 µM. 1% of 650,000 active; in the data active = activation above about 4.9%;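 also: 0% = median of compound wells and 100% = cells with positive control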
# FBW7 activator = FBW7 E3 ligase activators, primary screen, biochemical, AlphaScreen, human; AID 1259310, 2017; AlphaScreen FBW7–phospho-cyclin E peptide binding, activator screen; F-box/WD repeat-containing protein 7 (Homo sapiens), Q969H0; normalized activity (activation), % at 26.1 µM; 0.13% of 650,000 active; in the data active = normalized activity above about 1.9%;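 also: purified mutant Fbw7 with reduced substrate affinity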
# MITF inh = MITF inhibitors, primary screen, biochemical, AlphaScreen, human; AlphaScreen MITF homodimerization, bead proximity signal; Microphthalmia-associated transcription factor (Homo sapiens), O75030; 0.91% of 650,000 active; inhibition, % at 2.6 µM; in the data active = inhibition above about 50%;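 also: 0% = vehicle wells with protein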
# Target sequence (O75030 whole entry, looked up): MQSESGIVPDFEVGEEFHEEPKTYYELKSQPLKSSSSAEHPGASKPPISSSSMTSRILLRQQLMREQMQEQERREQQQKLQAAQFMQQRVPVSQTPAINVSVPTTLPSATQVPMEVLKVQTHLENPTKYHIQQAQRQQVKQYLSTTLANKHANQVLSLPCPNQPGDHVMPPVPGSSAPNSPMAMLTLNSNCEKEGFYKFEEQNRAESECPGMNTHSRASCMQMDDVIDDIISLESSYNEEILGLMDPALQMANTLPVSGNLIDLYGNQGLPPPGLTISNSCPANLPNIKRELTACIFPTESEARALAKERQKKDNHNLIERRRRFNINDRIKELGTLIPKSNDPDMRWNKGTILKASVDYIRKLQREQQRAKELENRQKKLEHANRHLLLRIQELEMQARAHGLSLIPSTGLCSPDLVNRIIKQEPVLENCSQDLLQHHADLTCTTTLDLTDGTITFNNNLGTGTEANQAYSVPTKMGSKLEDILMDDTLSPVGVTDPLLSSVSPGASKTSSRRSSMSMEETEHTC
# MITF confirm = MITF inhibitors, retest of hits, confirmation, biochemical, AlphaScreen, triplicate. shares compounds with MITF inh. AlphaScreen MITF homodimerization, biotin/His-MITF beads. inhibition, % at 2.6 µM. 16% of 4,700 active. AID 1259372, 2018;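 active = inhibition above a cutoff derived from the DMSO control wells, cut at about 28% in these data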;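 also: 0% = MITF dimer wells with DMSO only; inhibitors lower the bead chemiluminescence by keeping MITF from dimerizing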
# AS interf DR = AlphaScreen optical interference compounds, dose response, counter-screen, biochemical, HTS; 6% of 480 active; AlphaScreen optical interference counterscreen, cell-free; IC50, µM; shares compounds with MITF inh; call rule not given here
# AS interf ctr = AlphaScreen optical interference compounds, counter-screen for MITF inhibitor project, biochemical, triplicate; shares compounds with MITF inh; LysRS AlphaScreen counterscreen, signal interference; inhibition, % at 2.6 µM; 7.6% of 4,700 active;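 active = inhibition above a cutoff derived from the DMSO control wells, cut at about 30% in these data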
# An asterisk follows results filed as active; . = no result shown.
SMILES,TEAD-YAP inh,GPR151 ag,FBW7 activator,MITF inh,MITF confirm,AS interf ctr,others
CC(=O)CCc1ccc(OCCCCN2CCN(C)CC2)cc1,5,1,0,-5,.,.,
COc1cccc(OC)c1C(=O)Nc1ccccc1C(N)=O,-5,-1,0,12,.,.,
Cc1nc2ncccn2c1-c1csc(Nc2ccccc2)n1,-4,0,0,8,.,.,
Cc1c(C(=O)NC(C)C)sc2ncn(CC(=O)N3CC(C)CC(C)C3)c(=O)c12 (stereo unspecified),6,0,1,9,.,.,
CCN(C(=O)c1cc2c(=O)n3cccc(C)c3nc2n1C)c1ccccc1,12,0,1,53*,-3,8,
CCc1ccccc1NC(=O)c1ccc(N2CCCCCC2)c([N+](=O)[O-])c1,1,-2,0,-9,.,.,
CCOc1ccccc1CN(CCc1ccc2c(c1)OCO2)Cc1ccccn1,-8,-2,0,84*,4,24,
Fc1ccc(N2CCN(Cc3ccco3)CC2)cc1,6,0,0,52*,15,5,
COc1cccc(CN2CCC(N3CCN(c4ccccc4OC)CC3)CC2)c1,3,-3,0,56*,-4,-3,
CCOC(=O)c1[nH]ncc1CN1CCN(Cc2ccc(OC)cc2F)C(CCO)C1 (stereo unspecified),2,-2,0,8,.,.,
Cc1ccc(S(=O)(=O)N2CCN(C3CCCCC3)CC2)cc1,-7,1,0,30,.,.,
COc1cc(CN2CCN(Cc3cccnc3)CC2)cc2c1OCO2,3,0,0,68*,12,23,
Cc1ccc(S(=O)(=O)NC(=O)c2cccc(Br)c2)cc1,-3,2,0,-4,.,.,
O=C(Nc1ccc(Oc2ccccc2)cc1)c1ccnc(-c2cccs2)c1,6,-1,0,57*,53*,-6,AS interf DR=>6.7
CC1=C(C(=O)OC(C)C)C(c2cccc(Cl)c2Cl)C2=C(CC(c3ccccc3)CC2=O)N1 (stereo unspecified),9,0,1,-1,.,.,
CC(c1ccc2c(c1)OCCO2)N(C)C(=O)CCC1(Cc2cccs2)CCC(=O)N1 (stereo unspecified),7,0,0,-1,.,.,
CSc1ccc(C(=O)O)s1,-2,2,0,75*,35*,7,AS interf DR=>10
c1ccc(-c2cc(N3CCOCC3)nc(-c3ccccn3)n2)cc1,18,3,0,77*,12,11,
COc1ccc(CN2CCN(Cc3cccc(Br)c3)CC2)cc1OC,-5,0,0,40,.,.,
COc1ccc(CN2CCN(Cc3ccccc3Cl)CC2)c(OC)c1,0,1,0,80*,5,18,
Cc1ccccc1CN1CCN(Cc2ccco2)CC1,-10,0,0,72*,8,6,
Cc1ccc(S(=O)(=O)C(CNC(=O)c2ccco2)c2cccs2)cc1 (stereo unspecified),-5,1,1,95*,83*,5,AS interf DR=>6.6
O=C(NCc1ccncc1)c1ccc(OC2CCN(C3CCOCC3)CC2)cc1,2,0,0,-2,.,.,
CCCCOc1ccc(-c2cc(C(=O)NN)c3ccccc3n2)cc1,-2,0,0,0,.,.,
O=C(NC1CCCCC1)N1CCN2C(=O)[C@@H]3CCCN3C(=O)[C@H]2C1,8,1,0,82*,71*,-12,AS interf DR=>6.5
SMILES,TEAD-YAP inh,GPR151 ag,FBW7 activator,MITF inh,MITF confirm,AS interf ctr,others
O=C1N[C@@H](Cc2cnc[nH]2)C(=O)N2CCN(C(=O)NCc3ccccc3)C[C@H]12,11,0,0,13,.,.,
O=C1CCCC2=C1C(c1ccc(Cl)cc1)NC(=S)N2 (stereo unspecified),17,2,0,6,.,.,
COc1ccc(CN2CCN(S(=O)(=O)c3ccc([N+](=O)[O-])cc3)CC2)cc1OCc1ccccc1,30,1,0,52*,14,23,
c1ccc(CN2CCN(C3CCCCCC3)CC2)cc1,2,-1,0,70*,7,17,
CC1CN(Cc2ccc(F)c(F)c2)CC(C)O1 (stereo unspecified),2,1,1,61*,3,1,
COc1cc(Br)c(CN2CCCN(C)CC2)cc1OC,4,1,1,11,.,.,
CCOc1ccccc1OCCN1CCN(c2ccccc2OC)CC1,10,-2,1,89*,4,25,
Cc1ccc(NC(=O)CN2CCC(Cn3cnc4ccccc43)CC2)cc1Cl,-5,0,0,70*,12,13,
COc1ccccc1CN1CCC(N2CC(C)OC(C)C2)CC1 (stereo unspecified),10,0,0,52*,-13,-5,
Cc1ccc(/C=N/Nc2ncnc3nc[nH]c23)cc1,29,-2,0,9,.,.,
O=[N+]([O-])c1ccccc1OCCOCCOc1cccc2cccnc12,-4,3,1,69*,8,16,
Cc1noc(/C=C/C=C/c2ccccc2)c1[N+](=O)[O-],-1,0,0,34,.,.,
COc1ccc(CN2CCN(Cc3ccc(Br)cc3)CC2)cc1OC,17,-1,0,74*,5,3,
C/C(=N\NC(=O)COc1ccccc1)c1ccccc1,3,-1,0,-2,.,.,
CCOc1cccc(OCCOCCNC(C)(C)C)c1,3,-1,0,67*,2,4,
O=CN1CCN(C(=O)COc2ccc(Br)cc2Cl)CC1,6,1,0,70*,1,7,
CC(=O)c1cccc(-c2cnc3c(NC(CO)C(C)C)nccn23)c1 (stereo unspecified),4,-1,-1,-3,.,.,
O=C(CSc1nc(NCc2ccco2)c2ccccc2n1)N1CCN(c2ccccc2)CC1,17,0,0,52*,3,1,
Cc1ccc(OCCCN2CCNCC2)c([N+](=O)[O-])c1,4,0,0,37,.,.,
CN1CC(=O)N2CCN(C(=O)NC3CCCCC3)C[C@@H]2C1=O,1,0,0,74*,74*,-4,AS interf DR=>6.5
CC(C)OCCCNC(=O)CC1CSc2nccc(=O)n21 (stereo unspecified),9,-1,0,12,.,.,
CCS(=O)(=O)N1CCN(Cc2ccc(OCc3ccccc3)c(OC)c2)CC1,0,1,0,51*,14,10,
Nc1nc(SCC(=O)Nc2ccc(F)cc2)n[nH]1,12,1,0,-1,.,.,
Cc1cc(C)c2c(N)c(C(=O)Nc3ccccc3)sc2n1,-11,0,0,-10,.,.,
O=C(c1cc(-c2cccc(O)c2)on1)N1CCCCCC1,31,-1,0,-8,.,.,
